Source: ChEMBL document CHEMBL1157539, “Thousands of chemical starting points for antimalarial lead identification” (Nature, 2010)
Where “and” joins values, the source holds several entries; their conditions need not be identical. Equal values may be shown once.

system: Plasmodium falciparum; test: GSK_TCMDC: Inhibition of Plasmodium falciparum 3D7 in whole red blood cells, using parasite LDH activity as an index of growth. Test compounds present at 2uM; assay type: functional

Row | Compound | Inhibition
1 | Cc1[nH]c2ccccc2c1C1=CCN(CCCCCC23CCCc4cccc(c42)NC3=O)CC1 (stereo unspecified) | 94%
2 | CN(c1cc(NC(=O)c2cccs2)ccn1)C1CCN(Cc2ccccc2)CC1.O=C(O)C(F)(F)F | 92%
3 | S=C(NCCc1ccc(Cl)cc1)N1CCC(CN2CCC(c3c[nH]c4ccccc34)CC2)CC1 | 90%
4 | Br.CCCCCCCSc1ccc(CC(C)NCC(O)c2cccc(Cl)c2)cc1 (stereo unspecified) | 100%
5 | Cc1cc(NC(=O)[C@H](CC(C)C)Nc2ccc(C#N)c3ccccc23)ccc1F.O=C(O)C(F)(F)F | 95%
6 | O=C(NC1CCC(CN2CCC(c3c[nH]c4ccccc34)CC2)CC1)c1cc2ccccc2s1 (stereo unspecified) | 98% and 100%
7 | CCCCNC(c1ccc(Cl)cc1)C(O)c1ccc(Cl)cc1.Cl (stereo unspecified) | 99%
8 | O=C(/C=C/c1ccc(Cl)cc1)NC1CCC(CN2CCC(c3c[nH]c4ccccc34)CC2)CC1 (stereo unspecified) | 99% and 100%
9 | CCCCCCC(CC)c1cc(O)c2c(c1)OC(C)(C)c1ccncc1-2.Cl (stereo unspecified) | 94%
10 | Oc1ccccc1CN1CCC(CCOC(c2ccccc2)c2ccc(Cl)cc2)CC1 (stereo unspecified) | 97%
11 | CC(C)CNCc1cccc(-c2cccc(CN(C(=O)NC3CCCCC3)C3CCN(Cc4ccccc4)CC3)c2)c1.O=C(O)C(F)(F)F | 97%
12 | COc1ccc(C(=O)C2CC2CN2CC=C(c3c[nH]c4ccccc34)CC2)cc1 (stereo unspecified) | 95%
13 | CN(C)c1cccc(CCNCCc2c[nH]c3ccc(Cl)cc23)c1.O=C(O)C(=O)O | 94%
14 | O=C(C=Cc1ccc(Br)cc1)NC1CCC(CN2CCC(c3c[nH]c4ccccc34)CC2)CC1 (stereo unspecified) | 100%
15 | Cl.Fc1ccc2[nH]cc(CCN3CCC(CNCc4ccccc4)CC3)c2c1 | 100%
16 | CN(C)CCc1c[nH]c2ccc(C(=O)Nc3ccc(-c4ccncc4)cc3)cc12.O=C(O)CCC(=O)O | 99%
17 | CCCCCCC(C)(C)c1cc(O)c2c(c1)OC(C)(C)c1ccncc1-2.Cl | 95%
18 | CC[C@H]1CN2CC[C@H]1C[C@H]2[C@H](OC(=O)c1ccccc1)c1cc(C#N)nc2ccc(OC)cc12 | 97%
19 | CN1CC=C(C=Cc2c[nH]c3ccccc23)CC1 | 86%

Row | Compound | Inhibition
20 | Cc1[nH]c2ccccc2c1C1=CCN(CCCCC2(C)C(=O)Nc3ccccc32)CC1 (stereo unspecified) | 94%
21 | COc1ccc2[nH]cc(C3=CCN(CC4CC4C(=O)c4ccccc4)CC3)c2n1 (stereo unspecified) | 95%
22 | O=C(/C=C/c1ccc(Cl)c(Cl)c1)N1CCC(CN2C3CCC2CC(c2c[nH]c4ccccc24)C3)CC1 (stereo unspecified) | 100%
23 | Cc1[nH]c2ccccc2c1C1=CCN(CCN2CCOc3c(Br)cccc3C2=O)CC1 | 97%
24 | CC(=O)C1(c2ccccc2)CCN(CCC2(c3ccc(Cl)c(Cl)c3)CN(C(=O)C3CCCC3)CCO2)CC1 (stereo unspecified) | 88%
25 | COc1cc(CN2CCN(c3ccnc(N(C)C4CCN(C)CC4)n3)CC2)cc(Cl)c1O | 94%
26 | CC(C)CNCc1cccc(-c2cccc(CN(C(=O)Nc3ccccc3)C3CCN(Cc4ccccc4)CC3)c2)c1.O=C(O)C(F)(F)F | 100%
27 | CN(c1cc(NC(=O)c2ccccc2)ccn1)C1CCN(Cc2cccc(F)c2)CC1.O=C(O)C(F)(F)F | 92%
28 | CC[C@H]1CN2CC[C@H]1C[C@@H]2[C@H](O)c1ccnc2ccc(O)cc12 | 94%
29 | CSc1nccc(-c2ccc(S(=O)(=O)NC3CCC(CN4CCC(c5c[nH]c6ccccc56)CC4)CC3)s2)n1 (stereo unspecified) | 100%
30 | CNCC(O)c1cc(Cl)c(Cl)cc1C.Cl (stereo unspecified) | 98%
31 | Cc1cc2ccc(CNCCc3ccccc3Br)cc2nc1N.Cl | 100%
32 | COC(=O)/C=C/c1ccc(CC(C)NCC(O)c2cccc(C(F)(F)F)c2)cc1 (stereo unspecified) | 97%
33 | CC(NC(C)(C)C)C(O)c1ccc(Cl)c(C(F)(F)F)c1.Cl (stereo unspecified) | 97%
34 | O=C(CCC(=O)c1ccc2c3c(cccc13)CC2)NC1CCC(CN2CCC(c3c[nH]c4ccccc34)CC2)CC1 (stereo unspecified) | 96%
35 | COc1cccc(C(=O)C2CC2CN2CC=C(c3c(C)[nH]c4ccccc34)CC2)c1 (stereo unspecified) | 92%
36 | COc1cccc(C(=O)C2CC2CN2CC=C(c3c[nH]c4ccc(OC)nc34)CC2)c1 (stereo unspecified) | 94%
37 | CCCN(CCC)CCOC(=O)C(OCC)(c1ccccc1)c1ccccc1 | 97%
38 | CC(=O)Nc1ccc(OCCN(CC(F)(F)F)c2ccc(C#N)cc2C(F)(F)F)cc1 | 81%

system: Plasmodium falciparum; test: GSK_TCMDC: Inhibition of Plasmodium falciparum Dd2 in whole red blood cells, using parasite LDH activity as an index of growth. Test compounds present at 2uM; assay type: functional

Row | Compound | Inhibition
39 | Cc1[nH]c2ccccc2c1C1=CCN(CCCCCC23CCCc4cccc(c42)NC3=O)CC1 (stereo unspecified) | 91%
40 | CN(c1cc(NC(=O)c2cccs2)ccn1)C1CCN(Cc2ccccc2)CC1.O=C(O)C(F)(F)F | 87%
41 | S=C(NCCc1ccc(Cl)cc1)N1CCC(CN2CCC(c3c[nH]c4ccccc34)CC2)CC1 | 7%
42 | Br.CCCCCCCSc1ccc(CC(C)NCC(O)c2cccc(Cl)c2)cc1 (stereo unspecified) | 99%
43 | Cc1cc(NC(=O)[C@H](CC(C)C)Nc2ccc(C#N)c3ccccc23)ccc1F.O=C(O)C(F)(F)F | 88%
44 | O=C(NC1CCC(CN2CCC(c3c[nH]c4ccccc34)CC2)CC1)c1cc2ccccc2s1 (stereo unspecified) | 68% and 43%
45 | CCCCNC(c1ccc(Cl)cc1)C(O)c1ccc(Cl)cc1.Cl (stereo unspecified) | 98%
46 | O=C(/C=C/c1ccc(Cl)cc1)NC1CCC(CN2CCC(c3c[nH]c4ccccc34)CC2)CC1 (stereo unspecified) | 90% and 67%
47 | CCCCCCC(CC)c1cc(O)c2c(c1)OC(C)(C)c1ccncc1-2.Cl (stereo unspecified) | 52%
48 | Oc1ccccc1CN1CCC(CCOC(c2ccccc2)c2ccc(Cl)cc2)CC1 (stereo unspecified) | 99%
49 | CC(C)CNCc1cccc(-c2cccc(CN(C(=O)NC3CCCCC3)C3CCN(Cc4ccccc4)CC3)c2)c1.O=C(O)C(F)(F)F | 87%
50 | COc1ccc(C(=O)C2CC2CN2CC=C(c3c[nH]c4ccccc34)CC2)cc1 (stereo unspecified) | 89%
51 | CN(C)c1cccc(CCNCCc2c[nH]c3ccc(Cl)cc23)c1.O=C(O)C(=O)O | 75%
52 | O=C(C=Cc1ccc(Br)cc1)NC1CCC(CN2CCC(c3c[nH]c4ccccc34)CC2)CC1 (stereo unspecified) | 98%
53 | Cl.Fc1ccc2[nH]cc(CCN3CCC(CNCc4ccccc4)CC3)c2c1 | 94%
54 | CN(C)CCc1c[nH]c2ccc(C(=O)Nc3ccc(-c4ccncc4)cc3)cc12.O=C(O)CCC(=O)O | 46%
55 | CCCCCCC(C)(C)c1cc(O)c2c(c1)OC(C)(C)c1ccncc1-2.Cl | 99%
56 | CC[C@H]1CN2CC[C@H]1C[C@H]2[C@H](OC(=O)c1ccccc1)c1cc(C#N)nc2ccc(OC)cc12 | 49%
57 | CN1CC=C(C=Cc2c[nH]c3ccccc23)CC1 | 64%

Row | Compound | Inhibition
58 | Cc1[nH]c2ccccc2c1C1=CCN(CCCCC2(C)C(=O)Nc3ccccc32)CC1 (stereo unspecified) | 89%
59 | COc1ccc2[nH]cc(C3=CCN(CC4CC4C(=O)c4ccccc4)CC3)c2n1 (stereo unspecified) | 93%
60 | O=C(/C=C/c1ccc(Cl)c(Cl)c1)N1CCC(CN2C3CCC2CC(c2c[nH]c4ccccc24)C3)CC1 (stereo unspecified) | 66%
61 | Cc1[nH]c2ccccc2c1C1=CCN(CCN2CCOc3c(Br)cccc3C2=O)CC1 | 76%
62 | CC(=O)C1(c2ccccc2)CCN(CCC2(c3ccc(Cl)c(Cl)c3)CN(C(=O)C3CCCC3)CCO2)CC1 (stereo unspecified) | 70%
63 | COc1cc(CN2CCN(c3ccnc(N(C)C4CCN(C)CC4)n3)CC2)cc(Cl)c1O | 63%
64 | CC(C)CNCc1cccc(-c2cccc(CN(C(=O)Nc3ccccc3)C3CCN(Cc4ccccc4)CC3)c2)c1.O=C(O)C(F)(F)F | 89%
65 | CN(c1cc(NC(=O)c2ccccc2)ccn1)C1CCN(Cc2cccc(F)c2)CC1.O=C(O)C(F)(F)F | 94%
66 | CC[C@H]1CN2CC[C@H]1C[C@@H]2[C@H](O)c1ccnc2ccc(O)cc12 | 0%
67 | CSc1nccc(-c2ccc(S(=O)(=O)NC3CCC(CN4CCC(c5c[nH]c6ccccc56)CC4)CC3)s2)n1 (stereo unspecified) | 33% and 67%
68 | CNCC(O)c1cc(Cl)c(Cl)cc1C.Cl (stereo unspecified) | 88%
69 | Cc1cc2ccc(CNCCc3ccccc3Br)cc2nc1N.Cl | 48%
70 | COC(=O)/C=C/c1ccc(CC(C)NCC(O)c2cccc(C(F)(F)F)c2)cc1 (stereo unspecified) | 96%
71 | CC(NC(C)(C)C)C(O)c1ccc(Cl)c(C(F)(F)F)c1.Cl (stereo unspecified) | 97%
72 | O=C(CCC(=O)c1ccc2c3c(cccc13)CC2)NC1CCC(CN2CCC(c3c[nH]c4ccccc34)CC2)CC1 (stereo unspecified) | 13%
73 | COc1cccc(C(=O)C2CC2CN2CC=C(c3c(C)[nH]c4ccccc34)CC2)c1 (stereo unspecified) | 87%
74 | COc1cccc(C(=O)C2CC2CN2CC=C(c3c[nH]c4ccc(OC)nc34)CC2)c1 (stereo unspecified) | 89%
75 | CCCN(CCC)CCOC(=O)C(OCC)(c1ccccc1)c1ccccc1 | 0%
76 | CC(=O)Nc1ccc(OCCN(CC(F)(F)F)c2ccc(C#N)cc2C(F)(F)F)cc1 | 83%
